# Laboratory results taken from PubChem BioAssay (Tox21).
# Where “and” joins values, the source holds several entries; their conditions need not be identical. Equal entries are not always repeated. Results filed as inconclusive are left out. Some compounds were tested as several samples or in several runs, with calls that do not always agree. Calls of active or inactive are those of the source. Unless noted, calls follow the shape of the dose curve; as a rule, active = well fitted curve in the direction sought with a large enough effect in the repeat runs; inconclusive = weak or mixed curves; inactive = no such curve, though single readings can be large; an effect the other way counts as inactive or inconclusive.
# Tests used:
# [1] = qHTS assay to identify small molecule agonists of H2AX (AID 1224845; active = well fitted activation curve with a large enough effect in the signal ratio in the repeat runs, not every such curve was filed as active; the % refers to the signal ratio; also: potency is read from the fitted curve at half-maximal effect)
# Procedure, shortened: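 Wild-type CHO-K1 cells plated overnight, then exposed 3 hr at 37C to compounds at 15 concentrations (0.76% DMSO). Lysed, then HTRF anti-pH2AX(S139)-cryptate/anti-H2AX-d2 detection after 24 hr at room temperature; emissions 665 and 620 nm.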
# [2] = qHTS assay to identify small molecule agonists of H2AX - cell viability counter screen (AID 1224847; calls by dose curve; also: nearly all actives have a fitted effect of over 30% in size; also: potency is read from the fitted curve at half-maximal effect)
# Procedure, shortened: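 Read-out: CellTiter-Glo luminescence, 30 min RT. Cells: wild-type CHO-K1, 1000/well, 10% FBS, plated overnight at 37C. Treatment: 15 concentrations, 3 hr, 37C, 0.76% DMSO.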
# [3] = qHTS assay to identify small molecule antagonists of the estrogen related receptor (ERR) signaling pathway from Tox21 library (AID 1224848); also: nearly all actives have a fitted effect of over 50% in size; also: potency is read from the fitted curve at half-maximal effect
# Procedure, shortened: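 Cells: ERR line, 2,000/well; 6 h preincubation 37 C/5% CO2. Cpd in DMSO via pin tool; 18 h, 37 C. ONE-Glo, 30 min RT, luminescence.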
# [4] = qHTS assay to identify small molecule agonists of the estrogen related receptor (ERR) signaling pathway from Tox21 library (AID 1224849; calls by dose curve; also: nearly all actives have a fitted effect of over 15% in size); conditions: ERR reporter cell line, ONE-Glo luciferase, 18 h; at 92.4 µM (top of the series) unless noted
# Procedure, shortened: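 ERR cells, 6 h pre-incubation 37 C/5% CO2; cpd in DMSO pinned; 18 h 37 C; ONE-Glo added, 30 min RT; luminescence read. Agonist mode, qHTS.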
# [5] = qHTS RealTime-Glo MT Cell Viability Assay in HepG2 cells - 24 hour (AID 1224867); also: nearly all actives have a fitted effect of over 50% in size; also: potency is read from the fitted curve at half-maximal effect
# Procedure, shortened: (§1)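 Luminescence read-out: viable HepG2 cells reduce a prosubstrate to a NanoLuc substrate, giving a signal proportional to live cell number. Reads taken at 0, 8, 16, 24, 32 and 40 h of compound exposure at 37 C.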
# [6] = qHTS RealTime-Glo MT Cell Viability Assay in HEK293 cells - 32 hour (AID 1224868); also: nearly all actives have a fitted effect of over 50% in size; also: potency is read from the fitted curve at half-maximal effect
# Procedure, shortened: (§2)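 Nonlytic real-time viability readout: viable cells convert prosubstrate to NanoLuc substrate, giving luminescence proportional to live cell number. HEK293, 600 cells/well, compound added after 5 h, continuous culture at 37 C.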
# [7] = A CellTox Green Cytotoxicity Assay to monitor cytotoxicity in HEK293 cells - 0 hour (AID 1224869); also: nearly all actives have a fitted effect of over 50% in size
# Procedure, shortened: (§3)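 Nonlytic real-time cytotoxicity: HEK293 + CellTox Green reagent plated, 5 h preincubation, pintool compound addition (23 nL in DMSO), 37 C for 40 h, fluorescence measured at successive time points.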
# [8] = qHTS RealTime-Glo MT Cell Viability Assay in HepG2 cells - 40 hour (AID 1224870); also: nearly all actives have a fitted effect of over 50% in size; also: potency is read from the fitted curve at half-maximal effect
# Procedure, shortened: (§4)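 HepG2 cells mixed with RealTime-Glo MT reagents (NanoLuc plus cell-permeant prosubstrate) were seeded at 600 cells/well, incubated 5 h at 37 C/5% CO2, then pinned with compounds in DMSO; nonlytic luminescence tracked viability during 40 h treatment.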
# [9] = A CellTox Green Cytotoxicity Assay to monitor cytotoxicity in HEK293 cells - 40 hour (AID 1224871); also: nearly all actives have a fitted effect of over 45% in size; also: potency is read from the fitted curve at half-maximal effect
# Procedure, shortened: as §3
# [10] = qHTS RealTime-Glo MT Cell Viability Assay in HEK293 cells - 16 hour (AID 1224872); also: nearly all actives have a fitted effect of over 50% in size; also: potency is read from the fitted curve at half-maximal effect
# Procedure, shortened: as §2
# [11] = qHTS RealTime-Glo MT Cell Viability Assay in HEK293 cells - 40 hour (AID 1224874); conditions: RealTime-Glo luminescence; max response: stronger effect = lower value; also: nearly all actives have a fitted effect of over 50% in size; also: potency is read from the fitted curve at half-maximal effect
# Procedure, shortened: (§5)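 Cells were seeded together with NanoLuc luciferase and a prosubstrate that viable cells reduce to a luciferase substrate. After a 5 h incubation at 37 C/5% CO2, compounds were added and luminescence was measured repeatedly during 40 h of treatment.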
# [12] = A CellTox Green Cytotoxicity Assay to monitor cytotoxicity in HEK293 cells - 24 hour (AID 1224875); also: nearly all actives have a fitted effect of over 45% in size; also: potency is read from the fitted curve at half-maximal effect
# Procedure, shortened: as §3
# [13] = A CellTox Green Cytotoxicity Assay to monitor cytotoxicity in HepG2 cells - 16 hour (AID 1224876); also: nearly all actives have a fitted effect of over 45% in size; also: potency is read from the fitted curve at half-maximal effect
# Procedure, shortened: (§6)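 Read-out is fluorescence of a cyanine dye excluded from live cells that stains DNA of dead HepG2 cells, with signal proportional to cytotoxicity. Plates were read at 0, 8, 16, 24, 32 and 40 h after compound addition.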
# [14] = qHTS RealTime-Glo MT Cell Viability Assay in HepG2 cells - 32 hour (AID 1224877); also: nearly all actives have a fitted effect of over 55% in size; also: potency is read from the fitted curve at half-maximal effect
# Procedure, shortened: as §1
# [15] = A CellTox Green Cytotoxicity Assay to monitor cytotoxicity in HepG2 cells - 40 hour (AID 1224879); also: nearly all actives have a fitted effect of over 40% in size; also: potency is read from the fitted curve at half-maximal effect
# Procedure, shortened: as §6
# [16] = qHTS RealTime-Glo MT Cell Viability Assay in HEK293 cells - 0 hour (AID 1224880); also: top concentration of the series differs between compounds; nearly all actives have a fitted effect of over 45% in size
# Procedure, shortened: as §5
# [17] = A CellTox Green Cytotoxicity Assay to monitor cytotoxicity in HEK293 cells - 32 hour (AID 1224881); also: nearly all actives have a fitted effect of over 40% in size; also: potency is read from the fitted curve at half-maximal effect
# Procedure, shortened: as §3
# [18] = qHTS RealTime-Glo MT Cell Viability Assay in HepG2 cells - 8 hour (AID 1224873); also: nearly all actives have a fitted effect of over 55% in size; also: potency is read from the fitted curve at half-maximal effect
# Procedure, shortened: as §4
# [19] = A CellTox Green Cytotoxicity Assay to monitor cytotoxicity in HepG2 cells - 24 hour (AID 1224878); also: nearly all actives have a fitted effect of over 45% in size; also: potency is read from the fitted curve at half-maximal effect
# Procedure, shortened: as §6
# % is scaled to controls: 0 for no effect and ±100 for the full control effect.
structure (smiles),measurement,setting,value
CCCCCCCCCCCCc1ccc(O)cc1,Potency,[1],56.6 µM (active)
same,Potency,[2],45 µM (active)
same,Potency,[3],54.5 µM (active)
same,"activity change, positive = activation",[4],-63.6% (inactive)
same,Potency,[5],49 µM (active)
same,Potency,[6],43.6 µM (active)
same,Potency,[7],inactive
same,Potency,[8],54.9 µM (active)
same,Potency,[9],49 µM (active)
same,Potency,[10],38.9 µM (active)
same,Potency,[11],38.9 µM (active)
same,Potency,[12],49 µM (active)
same,Potency,[13],15.5 µM (active)
same,Potency,[14],49 µM (active)
same,Potency,[15],19.5 µM (active)
same,Potency,[16],inactive
same,Potency,[17],49 µM (active)
CCCCCCCCCCCCCCCC[N+](C)(C)CCN(Cc1ccc(OC)cc1)c1ncccn1,Potency,[1],inactive
same,Potency,[2],43.8 µM (active)
same,Potency,[3],21.1 µM (active)
same,"activity change, positive = activation",[4],-53.6% [at 42.5 µM] (inactive)
same,Potency,[5],6.74 µM (active)
same,Potency,[6],0.952 µM (active)
same,Potency,[7],inactive
same,Potency,[8],5.35 µM (active)
same,Potency,[9],19 µM (active)
same,Potency,[10],1.34 µM (active)
same,Potency,[18],10.7 µM (active)
same,Potency,[11],0.952 µM (active)
same,Potency,[12],8.49 µM (active)
same,Potency,[13],9.52 µM (active)
same,Potency,[14],6.01 µM (active)
same,Potency,[19],6.74 µM (active)
same,Potency,[15],6.01 µM (active)
same,Potency,[16],inactive
same,Potency,[17],9.52 µM (active)
CSc1ccc(/C=C2/C(C)=C(CC(=O)O)c3cc(F)ccc32)cc1,Potency,[1],inactive
same,Potency,[2],inactive
same,Potency,[3],inactive
same,"activity change, positive = activation",[4],-7.17% [at 42.5 µM] (inactive)
same,Potency,[5],inactive
same,Potency,[6],inactive
same,Potency,[7],inactive
same,Potency,[8],inactive
same,Potency,[9],inactive
same,Potency,[10],inactive
same,Potency,[18],inactive
same,max response,[11],9.83% (inactive)
same,Potency,[12],inactive
same,Potency,[14],inactive
same,Potency,[15],inactive
same,Potency,[17],inactive
C[C@@H](NCCCc1cccc(C(F)(F)F)c1)c1cccc2ccccc12,Potency,[1],49.2 µM (active)
same,Potency,[2],49.2 µM (active)
same,Potency,[3],26.6 µM (active)
same,"activity change, positive = activation",[4],-58.9% [at 42.5 µM] (inactive)
same,Potency,[5],16.9 µM (active)
same,Potency,[6],23.9 µM (active)
same,Potency,[7],inactive
same,Potency,[8],15.1 µM (active)
same,Potency,[9],23.9 µM (active)
same,Potency,[10],23.9 µM (active)
same,Potency,[18],23.9 µM (active)
same,Potency,[11],23.9 µM (active)
same,Potency,[12],23.9 µM (active)
same,Potency,[13],19 µM (active)
same,Potency,[14],16.9 µM (active)
same,Potency,[15],15.1 µM (active)
same,Potency,[17],23.9 µM (active)
CCc1cc(Cc2cc(CC)cc(C(C)(C)C)c2O)c(O)c(C(C)(C)C)c1,Potency,[1],50.5 µM (active)
same,Potency,[2],31.8 µM (active)
same,Potency,[3],30.6 µM (active)
same,"activity change, positive = activation",[4],-75.4% (inactive)
same,Potency,[5],49 µM (active)
same,Potency,[6],19.5 µM (active)
same,Potency,[7],inactive
same,Potency,[8],54.9 µM (active)
same,Potency,[9],54.9 µM (active)
same,Potency,[10],13.8 µM (active)
same,Potency,[18],49 µM (active)
same,Potency,[11],21.9 µM (active)
same,Potency,[14],49 µM (active)
same,Potency,[16],inactive
O=C(NO)C1(NS(=O)(=O)c2ccc(Oc3ccc(F)cc3)cc2)CCOCC1,Potency,[1],inactive
same,Potency,[2],inactive
same,Potency,[3],27.3 µM (active)
same,"activity change, positive = activation",[4],-35.1% (inactive)
same,Potency,[5],inactive
same,Potency,[7],inactive
same,Potency,[8],inactive
same,Potency,[9],inactive
same,Potency,[10],inactive
same,Potency,[18],inactive
same,Potency,[12],inactive
same,Potency,[13],inactive
same,Potency,[14],inactive
same,Potency,[19],inactive
same,Potency,[15],inactive
same,Potency,[17],inactive
CN(C)C(=O)C1(N2CCCCC2)CCN(CC[C@@]2(c3ccc(Cl)c(Cl)c3)CN(C(=O)c3ccccc3)CCO2)CC1,Potency,[1],47.2 µM (active)
same,Potency,[2],52.9 µM (active)
same,Potency,[3],28.6 µM (active)
same,"activity change, positive = activation",[4],-73.9% (inactive)
same,Potency,[5],20.4 µM (active)
same,Potency,[6],10.2 µM (active)
same,Potency,[7],inactive
same,Potency,[8],18.2 µM (active)
same,Potency,[9],28.9 µM (active)
same,Potency,[10],12.9 µM (active)
same,Potency,[18],45.8 µM (active)
same,Potency,[11],11.5 µM (active)
same,Potency,[12],40.8 µM (active)
same,Potency,[13],40.8 µM (active)
same,Potency,[14],18.2 µM (active)
same,Potency,[19],20.4 µM (active)
same,Potency,[15],20.4 µM (active)
same,Potency,[16],inactive
same,Potency,[17],32.4 µM (active)
CN(C)[C@@H]1C(=O)C(C(N)=O)=C(O)[C@@]2(O)C(=O)C3=C(O)c4c(O)ccc(Cl)c4[C@@H](O)[C@H]3C[C@@H]12,Potency,[1],inactive
same,Potency,[2],inactive
same,Potency,[3],inactive
same,"activity change, positive = activation",[4],-10.9% [at 42.5 µM] (inactive)
same,Potency,[5],inactive
same,Potency,[6],inactive
same,Potency,[7],inactive
same,Potency,[8],inactive
same,Potency,[9],inactive
same,Potency,[10],inactive
same,Potency,[18],inactive
same,max response,[11],-2.42% (inactive)
same,Potency,[12],inactive
same,Potency,[13],inactive
same,Potency,[14],inactive
same,Potency,[19],inactive
same,Potency,[15],inactive
same,Potency,[16],inactive
same,Potency,[17],inactive
C[n+]1cc2c3c(ccc2c2ccc4cc5c(cc4c21)OCO5)OCO3,Potency,[1],0.956 µM (active)
same,Potency,[2],0.852 µM (active)
same,Potency,[3],2.91 µM (active)
same,"activity change, positive = activation",[4],-68.3% [at 19 µM] (inactive)
same,Potency,[5],0.827 µM (active)
same,Potency,[6],0.522 µM (active)
same,cytotoxicity,[7],-9.5% [at 15.8 µM] (inactive)
same,Potency,[8],1.04 µM (active)
same,Potency,[9],0.465 µM (active)
same,Potency,[10],0.585 µM (active)
same,Potency,[18],0.737 µM (active)
same,Potency,[11],0.585 µM (active)
same,Potency,[12],0.737 µM (active)
same,Potency,[14],0.928 µM (active)
same,Potency,[15],0.657 µM (active)
same,Potency,[17],0.465 µM (active)
CCCCCCCCOC(=O)c1ccc(O)cc1,Potency,[1],inactive
same,Potency,[2],89.5 µM (active) and 101 µM (active)
same,Potency,[5],inactive
same,Potency,[6],27.4 µM (active)
same,Potency,[7],inactive
same,Potency,[8],inactive
same,Potency,[9],38.8 µM (active) and 49 µM (active)
same,Potency,[10],27.4 µM (active)
same,Potency,[18],inactive
same,Potency,[11],27.4 µM (active)
same,Potency,[12],43.5 µM (active) and 43.6 µM (active)
same,Potency,[13],inactive and 43.6 µM (active)
same,Potency,[14],inactive
same,Potency,[19],inactive and 43.6 µM (active)
same,Potency,[15],inactive and 49 µM (active)
same,Potency,[16],inactive
same,Potency,[17],43.5 µM (active) and 43.6 µM (active)
